Screening data (PubChem BioAssay)
HT1080 IDH1KD tx: toxicity to HT-1080 IDH1 knockdown cells (counter line); hit rate 2% among 360,000; AID 686971; Potency, µM (top dose mostly 46.1 µM), usual class: cytotoxic; HT-1080 IDH1 knockdown viability, ATP luminescence, 48 h
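HT-1080-IDH1KD cells (IDH1 knocked down), 750/well in RPMI with 5% FBS, treated with compound 48 h at 37 degrees C. Viability by CellTiter-Glo luminescence, normalised to DMSO and no-cell wells; concentration-response curves classed.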
ELG1 DNA repair: ELG1-dependent DNA repair inhibition; HEK293T ELG1-luciferase reporter, luminescence, 16 h; DNA damage induced by 5-fluorouridine; Potency, µM (series often up to 46.1 µM), actives largely listed as inhibitors; hit rate 2.3% among 330,000; AID 504467; note: nearly all actives have a fitted effect of over 55% in size
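Cells (2,000 per well) received 5-fluorouridine plus test compound or DMSO and were incubated 16 hr at 37 °C, 5% CO2. Luciferase activity was read by luminescence 30 min after ONE-Glo addition; signal suppression marked inhibition of damage-induced ELG1 function.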
DT40 TDP1 no CPT: qHTS for Inhibitors of human tyrosyl-DNA phosphodiesterase 1 (TDP1): qHTS in cells in absence of CPT; DT40 Tdp1-/- hTDP1 cells, no CPT, ATP luminescence, 48 h; Potency, µM (top dose mostly 46.2 µM), most hits filed as inhibitors; hit rate 15% among 420,000; note: nearly all actives have a fitted effect of over 55% in size
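Cells were dispensed at 400 per well, compounds added by pin tool, plates incubated ≥48 hr at 37 °C, then CellTiter-Glo added for 30 min at room temperature before luminescence reading. Line: DT40 Tdp1-/- complemented with hTDP1; camptothecin omitted.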
TDP1 cell CPT: growth inhibition of DT40 Tdp1-/-;hTDP1 cells with camptothecin (screen for TDP1 inhibitors); chicken DT40 Tdp1-/-;hTDP1 cells + 20 nM CPT, ATP luminescence, 48 h; hit rate 12% among 420,000; AID 686979; Potency, µM (titrated, usually from 46.2 µM), usual class: inhibitors; note: nearly all actives have a fitted effect of over 55% in size
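Chicken DT40 Tdp1-/- cells complemented with human TDP1, 400 cells/well, exposed to compounds plus 20 nM camptothecin for at least 48 h at 37 C; viability read as ATP content by CellTiter-Glo luminescence.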
HT1080NT lethal: kills 2HG-producing HT-1080-NT fibrosarcoma cells; Potency, µM (titrated, usually from 46.1 µM), hits mostly cytotoxic; HT-1080-NT fibrosarcoma viability, CellTiter-Glo ATP luminescence, 48 h; hit rate 1.6% among 360,000; AID 686970;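 note: NT is the 2HG producing partner of a matched IDH1 knockdown line; nearly all actives have a fitted effect of over 55% in size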
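Luminescent CellTiter-Glo readout after 48 hours of compound exposure at 37 degrees C defined viability of HT-1080-NT cells. Activity was normalized to DMSO wells and cell-free media wells; concentration-response curves were fitted and assigned curve classes.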
IL-1B inflam inh: inflammasome signaling inhibition, IL-1 beta readout. hit rate 4.7% among 360,000. THP-1 LPS/ATP IL-1B secretion, AlphaLISA, 16 h; hits give low values. AID 743279. activity change, % at 57.5 µM; in the data active = activity change below about -50%; inconclusive = mostly about -30% to -49%
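Secreted IL-1B measured by AlphaLISA bead assay after 16 h compound exposure of THP-1 cells; compounds (final up to 57.5 uM) added 1 h before LPS (250 ng/mL) and ATP (1.25 mM) stimulation; lower signal means less secretion.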
Large screens that a line does not name were inactive. In the library only some 19% were active in any assay of this set; here they are far more common. Unless noted, calls come from the whole dose curve; as a rule, active = well fitted curve in the direction sought with a large enough effect; inconclusive = small, poorly fitted or top-dose-only effect, or another doubt; inactive = no such curve, though single readings can be large; an effect the other way counts as inactive or inconclusive.

O=C(c1ccccn1)N1CCN(S(=O)(=O)c2ccccc2)CC1	none
CN1/C(=C\C(=O)COC(=O)C2COc3ccccc3O2)C(C)(C)c2ccccc21 (centres undefined)	DT40 TDP1 no CPT inconclusive, TDP1 cell CPT 12µM
Cc1cc(C)n(-c2cc(N3CCN(S(=O)(=O)c4ccc(Cl)cc4)CC3)ccc2[N+](=O)[O-])n1	ELG1 DNA repair inconclusive, DT40 TDP1 no CPT 6.5µM, TDP1 cell CPT 7.3µM
Cc1cnc(C(=O)OCC(=O)NCc2ccc(Cl)cc2)cn1	ELG1 DNA repair inconclusive
c1ccc(C[C@H]2CN=C(Nc3ccccc3)N2CCC2CCCC2)cc1	HT1080 IDH1KD tx inconclusive, ELG1 DNA repair inconclusive, DT40 TDP1 no CPT 15µM, TDP1 cell CPT inconclusive, HT1080NT lethal inconclusive, IL-1B inflam inh inconclusive
CCOC(=O)C1(Cc2cccc(Cl)c2)CCCN(C(=O)c2cn[nH]c2)C1 (centres undefined)	none
CN(C)CCNc1ncnc2c1sc1nc(N3CCOCC3)c3c(c12)CC(C)(C)SC3	HT1080 IDH1KD tx inconclusive, DT40 TDP1 no CPT 21µM, TDP1 cell CPT inconclusive, HT1080NT lethal inconclusive, IL-1B inflam inh -80
CCOC(=O)C1(Cc2cccc(OC)c2)CCCN(C(=O)CSC)C1 (centres undefined)	DT40 TDP1 no CPT inconclusive, TDP1 cell CPT inconclusive (no result: ELG1 DNA repair)
CCOC(=O)C1CCN(C(=O)c2ccc3c(c2)sc2nc(-c4ccccc4)cn23)CC1	DT40 TDP1 no CPT 23µM, TDP1 cell CPT 6.5µM (no result: HT1080 IDH1KD tx, ELG1 DNA repair, HT1080NT lethal, IL-1B inflam inh)
COc1ccc(C(=O)/C=C/Nc2cc(C)on2)c(OC)c1	HT1080 IDH1KD tx inconclusive, ELG1 DNA repair inconclusive, TDP1 cell CPT inconclusive
CN(C)c1ccc(N=Cc2ccnc3ccccc23)cc1	DT40 TDP1 no CPT 11.2µM, TDP1 cell CPT 10µM (no result: HT1080 IDH1KD tx, ELG1 DNA repair, HT1080NT lethal, IL-1B inflam inh)
CCOC(=O)c1c(NC(=O)Cc2cccs2)sc(C(=O)N2CCCCC2)c1C	ELG1 DNA repair inconclusive, DT40 TDP1 no CPT 9.2µM, TDP1 cell CPT inconclusive
CCc1ccc(OC(C)C(=O)N2CCC(c3nc4ccccc4s3)CC2)cc1 (centres undefined)	DT40 TDP1 no CPT 16µM, TDP1 cell CPT 18µM (no result: HT1080 IDH1KD tx, ELG1 DNA repair, HT1080NT lethal, IL-1B inflam inh)
CC(C)C[C@H]1CN=C(Nc2ccccc2)N1CC(C)C	none
COc1ccc(CNC(=O)COC(=O)/C=C/c2cccc(Br)c2)cc1OC	TDP1 cell CPT inconclusive
CCC1CCCCN1C(=O)CSc1nc2c([nH]c3ccccc32)c(=O)n1-c1cccc(OC)c1 (centres undefined)	DT40 TDP1 no CPT 25.9µM, TDP1 cell CPT inconclusive (no result: HT1080 IDH1KD tx, ELG1 DNA repair, HT1080NT lethal, IL-1B inflam inh)
COCCNC(=S)N/N=C(\C)c1cccc(OC)c1	none
CCOc1ncccc1C(=O)OCC(=O)N(CC(C)C)C1CCS(=O)(=O)C1 (centres undefined)	none
CN(CC(=O)Nc1cccc(S(=O)(=O)N(C)c2ccccc2)c1)Cc1cccs1	DT40 TDP1 no CPT inconclusive, TDP1 cell CPT inconclusive (no result: ELG1 DNA repair)
O=C(O)CC1(CC(=O)Nc2ccccc2Br)CCCC1	none (no result: ELG1 DNA repair)
Cc1ccc(OC(C)C(=O)Nc2cccc(S(=O)(=O)N3CCCCCC3)c2)cc1 (centres undefined)	DT40 TDP1 no CPT inconclusive, TDP1 cell CPT inconclusive (no result: ELG1 DNA repair)
Cn1c(=O)c(Nc2ccc(Cl)cc2)c2c3c(cccc31)C(=O)c1ccccc1-2	ELG1 DNA repair inconclusive, DT40 TDP1 no CPT 18µM, TDP1 cell CPT inconclusive
